Screening results as filed in PubChem.
Rows were chosen to be rich in hits. Some 10% of all compounds tested hit in one or more screens of this group.
JMJD2A Tudor = blocks the human JMJD2A Tudor domain. 390,000 compounds, 4.4% hits. AlphaScreen JMJD2A-Tudor / H3K4me3 peptide binding. Potency, µM (top dose mostly 114 µM), for inactives: at the highest dose activity change, negative = inhibition, hits mostly inhibitors. O75164; also: % is scaled to controls: 0 for no effect and ±100 for the full control effect; nearly all actives have a fitted effect of over 50% in size
Target sequence (O75164 whole entry, looked up, the tested form may be a part): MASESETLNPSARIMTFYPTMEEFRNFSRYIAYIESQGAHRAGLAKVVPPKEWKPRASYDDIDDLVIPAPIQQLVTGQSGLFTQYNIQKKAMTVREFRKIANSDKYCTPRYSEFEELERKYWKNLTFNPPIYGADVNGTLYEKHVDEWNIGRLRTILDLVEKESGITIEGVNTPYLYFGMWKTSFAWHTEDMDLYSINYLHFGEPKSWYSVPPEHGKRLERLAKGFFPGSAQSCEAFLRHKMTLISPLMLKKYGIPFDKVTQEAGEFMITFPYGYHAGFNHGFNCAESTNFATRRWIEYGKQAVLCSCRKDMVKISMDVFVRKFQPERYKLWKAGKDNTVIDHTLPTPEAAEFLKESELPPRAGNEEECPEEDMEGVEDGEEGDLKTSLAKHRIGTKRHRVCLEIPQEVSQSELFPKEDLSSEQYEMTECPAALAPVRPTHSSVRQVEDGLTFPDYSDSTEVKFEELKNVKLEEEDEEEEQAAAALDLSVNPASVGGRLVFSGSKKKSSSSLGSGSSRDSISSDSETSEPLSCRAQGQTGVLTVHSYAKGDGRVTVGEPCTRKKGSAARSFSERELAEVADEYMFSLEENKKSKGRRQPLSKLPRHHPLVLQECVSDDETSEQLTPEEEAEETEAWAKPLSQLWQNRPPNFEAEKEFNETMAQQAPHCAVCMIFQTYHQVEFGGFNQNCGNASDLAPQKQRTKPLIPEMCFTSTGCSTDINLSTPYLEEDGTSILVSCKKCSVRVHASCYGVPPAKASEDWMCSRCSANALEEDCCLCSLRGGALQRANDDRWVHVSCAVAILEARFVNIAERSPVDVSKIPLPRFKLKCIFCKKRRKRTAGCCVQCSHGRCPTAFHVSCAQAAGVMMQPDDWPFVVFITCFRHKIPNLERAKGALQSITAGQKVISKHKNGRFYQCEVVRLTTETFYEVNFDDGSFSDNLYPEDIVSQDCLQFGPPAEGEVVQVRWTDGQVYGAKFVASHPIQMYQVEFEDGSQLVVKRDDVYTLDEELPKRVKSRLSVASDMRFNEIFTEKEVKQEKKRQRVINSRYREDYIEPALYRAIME
BAZ2B block = blocks human BAZ2B; Q9UIF8; AlphaScreen BAZ2B-H3K14Ac peptide displacement; Potency, µM (highest dose often 114 µM), for the others: at the top dose activity change, negative = inhibition, hits mostly inhibitors; 360,000 compounds, 4.4% hits; also: % is scaled to controls: 0 for no effect and ±100 for the full control effect; nearly all actives have a fitted effect of over 60% in size
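BAZ2B 50 nM plus b-H3(5-23)K14Ac 50 nM, PBS pH 7.4/0.01% Tween-20, 30 min RT; compound added (max 110 uM), 30 min RT; streptavidin donor/Ni-chelate acceptor beads 10 ug/mL final, 20 min dark; AlphaScreen read.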
G9a inh = inhibitors of human histone lysine methyltransferase G9a; Potency, µM (top dose mostly 102 µM), for inactives: at the top dose activity, negative = inhibition, usual class: inhibitors; G9a H3K9 monomethylation, AlphaScreen, 2 h; 350,000 compounds, 8.8% hits; AID 504332; also: % is scaled to controls: 0 for no effect and ±100 for the full control effect; nearly all actives have a fitted effect of over 75% in size
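Quantitative HTS format: methyltransferase activity on a biotin-tagged H3K9 peptide is measured by AlphaScreen, using a rabbit anti-monomethyl-H3K9 antibody with streptavidin donor and anti-IgG acceptor beads. Final levels are 20 nM enzyme, 500 nM peptide, 20 uM SAM; 2 h RT.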
HP1b binding inh = HP1-beta chromodomain-methylated histone interaction inhibition; P83916; AlphaScreen HP1-beta / biotin-H3K9me3 peptide binding; Potency, µM (doses to about 114 µM), for the others: top-dose activity change, negative = inhibition, usual class: inhibitors; 390,000 compounds, 0.56% hits; also: nearly all actives have a fitted effect of over 70% in size
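HP1-beta protein (50 nM final) preincubated 30 min at room temperature with biotinylated H3(1-18)K9me3 peptide (50 nM) in PBS pH 7.4, 0.01% Tween-20, then compound added for 30 min. AlphaScreen streptavidin donor/nickel chelate acceptor beads (10 ug/mL final), 30 min dark, luminescence read.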
GLS inhibitor = inhibitors of human glutaminase (GLS) | O94925 | GLS enzymatic activity, qHTS titration | Potency, µM (highest dose often 45.5 µM), for inactives: top-dose activity change, negative = inhibition, most hits filed as inhibitors | 410,000 compounds, 0.21% hits | AID 624170; also: % is scaled to controls: 0 for no effect and ±100 for the full control effect
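Assay buffer: 45 mM KH2PO4 pH 8.2, 0.02% Tween-20. hKGA acts on L-glutamine (1 mM solution added); product glutamate is reported by an oxidase/peroxidase Amplex Red coupling, with fluorescence taken at baseline and 30 min.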
* = called active by the depositor; [ ] = remark or other dose. Calls follow the shape of the dose curve; as a rule, active = well fitted curve in the direction sought with a large enough effect; inconclusive = small, poorly fitted or top-dose-only effect, or another doubt; inactive = no such curve, though single readings can be large; an effect the other way counts as inactive or inconclusive. Potency is read from the fitted curve at half-maximal effect.

How did CCOC(=O)CCn1c(=O)c2cccn2c2cccnc21 do in these assays?
JMJD2A Tudor: -3%; BAZ2B block: 0%; G9a inh: 14%[59 µM]; HP1b binding inh: 31%; GLS inhibitor: 0%

Results for Cc1noc(C)c1C(=O)N1CCC2(CC1)CN(Cc1cc(C(F)(F)F)cc(C(F)(F)F)c1)C2 ?
G9a inh: 0%[12.7 µM]

What do the screens show for `COc1ccc(-n2nc3c(N4CCCC(C(=O)NCc5ccccc5C)C4)nnc(C)c3c2C)cc1` (stereo not drawn)?
JMJD2A Tudor: -26%; BAZ2B block: 50µM*; G9a inh: inconclusive; HP1b binding inh: 33%; GLS inhibitor: inconclusive

Results for CCCS(=O)(=O)NCc1cn2c(C)csc2n1 ?
JMJD2A Tudor: -20%; BAZ2B block: 9%; G9a inh: 56µM*; HP1b binding inh: 36%; GLS inhibitor: -3%

What do the screens show for `OC(COc1cccc2ccccc12)CN1CCN(c2ccccc2)CC1` (stereo not drawn)?
JMJD2A Tudor: 50µM*; BAZ2B block: inconclusive; G9a inh: 50µM*; HP1b binding inh: -23%; GLS inhibitor: 17%

What do the screens show for `CC(=O)Nc1ccc(S(=O)(=O)N2CCN(S(=O)(=O)c3ccccc3)CC2)cc1`?
JMJD2A Tudor: 0%; BAZ2B block: -3%; G9a inh: 3%; HP1b binding inh: 13%; GLS inhibitor: 1%

How did COc1ccc2c(C)c(CC(=O)N3CCN(C(=O)C4COc5ccccc5O4)CC3)c(=O)oc2c1C (stereo not drawn) do in these assays?
JMJD2A Tudor: 18µM*; BAZ2B block: -2%; G9a inh: 5%; HP1b binding inh: -21%; GLS inhibitor: -6%

What do the screens show for `CCOC(=O)c1c(C)[nH]c(C)c1S(=O)(=O)N1CCCC(C(=O)Nc2cccc(CC)c2)C1` (stereo not drawn)?
JMJD2A Tudor: -25%; BAZ2B block: -27%; G9a inh: -31%[59 µM]; HP1b binding inh: 10%; GLS inhibitor: -2%

Results for Cc1ccc(S(=O)(=O)SC/C=C/CSS(=O)(=O)c2ccc(C)cc2)cc1 ?
JMJD2A Tudor: 3.2µM*; HP1b binding inh: inconclusive; GLS inhibitor: 17%

Results for COc1cc(S(=O)(=O)NCc2ccncc2)c(OC)cc1C ?
JMJD2A Tudor: -13%; BAZ2B block: -19%; G9a inh: 5%; HP1b binding inh: -10%; GLS inhibitor: 7%

How did Cc1ccc(CNc2ccc3c(c2)ncn3C(C)(C)C)cc1 do in these assays?
JMJD2A Tudor: -21%[11.4 µM]; BAZ2B block: 35µM*; G9a inh: 7.1µM*; HP1b binding inh: -11%; GLS inhibitor: 0%

What do the screens show for `COC(=O)Cc1c(C)[nH]n(-c2cc(Cl)cc(Cl)c2)c1=O`?
JMJD2A Tudor: -14%; BAZ2B block: inconclusive; G9a inh: 40µM*; HP1b binding inh: 14%; GLS inhibitor: -3%

What do the screens show for `Cn1c(=O)c2c(nc(CN3CCN(c4ccccc4F)CC3)n2Cc2ccc(F)cc2)n(C)c1=O`?
JMJD2A Tudor: -28%; G9a inh: -29%[59 µM]; HP1b binding inh: 7%; GLS inhibitor: 0%

What do the screens show for `Nn1c(Cc2cccc3ccccc23)nnc1SCn1nnc2ccccc2c1=O`?
JMJD2A Tudor: -14%; BAZ2B block: -5%; G9a inh: 4.5µM*; HP1b binding inh: 32%; GLS inhibitor: -4%

What do the screens show for `Cc1ccccc1SCC(=O)OCC(=O)N(C)c1c(N)n(Cc2ccccc2)c(=O)[nH]c1=O`?
JMJD2A Tudor: -8%; BAZ2B block: -23%; G9a inh: 10µM*; HP1b binding inh: 21%; GLS inhibitor: -2%

What do the screens show for `N#CN1CCC(NC(=O)c2ccc(C(F)(F)F)cc2)CC1`?
JMJD2A Tudor: -12%

Results for COc1ccc(NC(=O)CSc2nc(-c3ccccc3)nc3cc(=O)[nH]n23)cc1 ?
JMJD2A Tudor: -23%; BAZ2B block: -37%; G9a inh: 17%[59 µM]; HP1b binding inh: 33%; GLS inhibitor: -12%

What do the screens show for `CN(C)CC1CC/C(=C\c2ccc(O)cc2)C1=O` (stereo not drawn)?
JMJD2A Tudor: 89µM*; HP1b binding inh: inconclusive; GLS inhibitor: 3%

How did COc1ccc(-c2sc(Nc3ccccc3)n[n+]2C)c(C)c1C do in these assays?
JMJD2A Tudor: -17%; BAZ2B block: 8%[57.1 µM]; HP1b binding inh: 13%; GLS inhibitor: 8%

Results for CC(Sc1nnc2ccccn12)C(=O)Nc1ccc(N2CCOCC2)cc1 (stereo not drawn) ?
JMJD2A Tudor: -15%; HP1b binding inh: 9%[57 µM]; GLS inhibitor: 18%

How did COc1ccccc1N(CC(=O)Nc1ccc2c(c1)OCO2)S(=O)(=O)c1ccc(C)cc1 do in these assays?
JMJD2A Tudor: -26%; BAZ2B block: inconclusive; G9a inh: -46%[59 µM]; HP1b binding inh: 3%; GLS inhibitor: -11%

What do the screens show for `COc1ccc(N2CCN(C(CNC(=O)c3ccco3)c3ccco3)CC2)cc1` (stereo not drawn)?
JMJD2A Tudor: -19%; BAZ2B block: -8%; G9a inh: 28µM*; HP1b binding inh: -15%; GLS inhibitor: 34%

How did COc1ccc(CN2C(=O)c3cccnc3C2=O)cc1S(=O)(=O)NCc1ccccc1 do in these assays?
JMJD2A Tudor: -20%; BAZ2B block: inconclusive; HP1b binding inh: 20%; GLS inhibitor: -1%

Results for N#Cc1c(C(F)(F)F)cc(-c2ccc(Cl)c(Cl)c2)nc1SCCN1CCOCC1 ?
JMJD2A Tudor: -6%; BAZ2B block: -6%; G9a inh: 56µM*; HP1b binding inh: 33%; GLS inhibitor: -5%

What do the screens show for `Cc1[nH]c2ccc(F)cc2c1CCN(Cc1cccnc1)C(=S)Nc1ccccc1`?
JMJD2A Tudor: inconclusive; G9a inh: 56µM*; HP1b binding inh: -2%; GLS inhibitor: 8%

How did Cc1ccc(S(=O)(=O)CCC(=O)N(CCN2CCOCC2)c2nc3ccccc3s2)cc1 do in these assays?
JMJD2A Tudor: -8%; BAZ2B block: 12%; G9a inh: 1%[0.501 µM]; HP1b binding inh: 45%; GLS inhibitor: 0%

What do the screens show for `O=[N+]([O-])c1ccc(OCCN2CCNCC2)cc1`?
JMJD2A Tudor: 25µM*; BAZ2B block: 50µM*; HP1b binding inh: inconclusive; GLS inhibitor: -9%

What do the screens show for `CCN(CC)CCNC(=O)c1cc(Nc2ccc(OC)c(OC)c2)nc2ccccc12`?
JMJD2A Tudor: inconclusive; BAZ2B block: 40µM*; G9a inh: 71µM*; HP1b binding inh: -15%; GLS inhibitor: 11%

Results for CCCOc1ccc(CNC(=O)C2CCN(C(=O)N3CCOc4ccccc43)CC2)cc1 ?
JMJD2A Tudor: -13%; BAZ2B block: 9%; G9a inh: 17%; HP1b binding inh: 25%; GLS inhibitor: -2%

What do the screens show for `Cc1ccc(CN2CCc3[nH]c(=S)[nH]c(=O)c3C2)cc1`?
JMJD2A Tudor: -12%; BAZ2B block: -13%; G9a inh: inconclusive; HP1b binding inh: 19%[57 µM]; GLS inhibitor: -8%

How did Cc1cc2c(s1)c1cnn(Cc3cc(C(F)(F)F)cc(Cl)c3F)c(=O)c1n2C do in these assays?
JMJD2A Tudor: -27%
